The source of these data is ChEMBL document CHEMBL1201862, “PubChem BioAssay data set” (2004).

Out of some 400,000 compounds screened, about 2,100 (0.53%) were called active. Inconclusive results (about 14%) are left out. No rule for the calls is given here. The entries come from a sample that favours actives as a whole.

Chain of Ataxin-2 (Homo sapiens) (Q99700 whole entry): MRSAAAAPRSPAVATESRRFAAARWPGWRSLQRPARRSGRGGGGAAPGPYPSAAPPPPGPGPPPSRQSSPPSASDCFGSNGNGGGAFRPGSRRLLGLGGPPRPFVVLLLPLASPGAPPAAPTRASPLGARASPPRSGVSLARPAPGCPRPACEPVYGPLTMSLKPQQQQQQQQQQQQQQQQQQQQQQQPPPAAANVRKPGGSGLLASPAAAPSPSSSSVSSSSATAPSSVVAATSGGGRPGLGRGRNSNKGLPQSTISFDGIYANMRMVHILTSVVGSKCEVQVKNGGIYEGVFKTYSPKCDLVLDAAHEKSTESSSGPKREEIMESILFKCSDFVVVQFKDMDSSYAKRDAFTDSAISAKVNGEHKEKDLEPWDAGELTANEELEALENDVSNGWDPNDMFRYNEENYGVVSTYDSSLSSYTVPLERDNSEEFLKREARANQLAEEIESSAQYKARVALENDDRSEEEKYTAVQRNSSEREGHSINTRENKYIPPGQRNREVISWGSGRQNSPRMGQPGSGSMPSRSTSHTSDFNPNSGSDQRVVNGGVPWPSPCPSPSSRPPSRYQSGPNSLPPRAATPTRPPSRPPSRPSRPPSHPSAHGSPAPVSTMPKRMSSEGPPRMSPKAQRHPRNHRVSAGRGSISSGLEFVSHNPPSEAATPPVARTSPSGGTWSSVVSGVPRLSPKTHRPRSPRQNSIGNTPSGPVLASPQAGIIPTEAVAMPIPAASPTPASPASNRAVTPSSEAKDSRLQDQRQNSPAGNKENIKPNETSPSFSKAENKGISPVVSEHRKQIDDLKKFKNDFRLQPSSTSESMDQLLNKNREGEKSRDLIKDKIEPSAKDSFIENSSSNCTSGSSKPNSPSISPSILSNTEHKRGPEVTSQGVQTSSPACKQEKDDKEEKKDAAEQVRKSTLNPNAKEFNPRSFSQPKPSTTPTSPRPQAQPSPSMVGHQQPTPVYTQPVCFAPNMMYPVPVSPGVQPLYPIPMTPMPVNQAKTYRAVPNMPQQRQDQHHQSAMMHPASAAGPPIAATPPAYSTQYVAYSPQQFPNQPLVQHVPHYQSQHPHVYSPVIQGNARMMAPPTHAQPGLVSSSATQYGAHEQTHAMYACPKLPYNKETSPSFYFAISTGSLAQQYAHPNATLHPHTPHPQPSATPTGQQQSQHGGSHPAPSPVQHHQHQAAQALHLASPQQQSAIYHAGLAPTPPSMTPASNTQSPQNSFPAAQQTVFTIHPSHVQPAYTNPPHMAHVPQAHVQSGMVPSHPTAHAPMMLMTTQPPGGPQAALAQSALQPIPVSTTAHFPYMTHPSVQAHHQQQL

The assay addresses Ataxin-2 (Homo sapiens) (UniProt Q99700). Briefly: qHTS for Inhibitors of ATXN expression. The format is functional.
Take `N#C/C(=C\Nc1ccc2c[nH]nc2c1)c1nc(-c2ccc(Cl)cc2)cs1`: the Potency entry is “inactive”.

For the molecule `COc1ccc(NC(=O)c2cc(-c3ccco3)on2)c(OC)c1`, the Potency entry was “inactive”.

Regarding `Cc1cc(NC(=O)CCC(=O)N(CC(=O)NC2CCCC2)Cc2ccccc2Cl)no1`, the Potency entry was “inactive”.

Turning to `O=C(Nc1ccc(S(=O)(=O)N2CCCC2)cc1)c1ccc([N+](=O)[O-])o1`, the Potency is 37.7 µM (active).

For the molecule `O=c1c2ccccc2[nH]c2ccccc12`, the Potency entry was “inactive”.

For the molecule `CCN1CCN(c2cc(C)c3cc(NC(S)=NCCCN4CCc5ccccc5C4)ccc3n2)CC1`, the Potency was 25.1 µM (active).

Turning to `CCCC(O)(CCC)C(=O)NN(C(=O)CCl)c1cccc(C)c1`, the Potency was 21.2 µM (active).

In the case of `N#Cc1c2c(c(NCCOCCO)n3c1nc1ccccc13)CCCC2`, the Potency result is “inactive”.

On to `O=C(O/N=C1\CCS(=O)(=O)c2sccc21)c1ccccc1`, for which the Potency result is “inactive”.

For `CCCc1sc(N/N=C/c2ccccn2)nc1-c1ccc(Br)cc1`, the Potency was 17.8 µM (active).

Consider `Cc1ccc(C)c(-n2c3nc(=O)n(C)c(=O)c-3cc3ccccc32)c1`, for which the Potency result was “inactive”.

With `COc1cccc(-c2ccc3c(N)c(C(=O)Nc4cc(F)ccc4F)sc3n2)c1`, the Potency entry was “inactive”.

For `CCC(C)N1C(=O)S/C(=C/c2ccc(N3CCOCC3)cc2C)C1=O` (stereo not given), the Potency result was “inactive”.

For `COc1ccc(Nc2nc(N)c([N+](=O)[O-])c(NC3CCCCC3)n2)cc1`, the Potency was 31.6 µM (active).

With `CCN(CC)C(=O)CN1C(=O)c2cccc3cccc1c23`, the Potency result was “inactive”.

Consider `O=C(CCCN1C(=O)/C(=C/c2ccccc2OC(F)F)SC1=S)Nc1cccnc1`, for which the Potency is 20 µM (active).

For the molecule `Cc1cc2nc3c(=O)n(C4CCCCC4)c(=O)[nH]c3nc2cc1N`, the Potency entry is “inactive”.

With `Brc1ccc(C2=CC(c3ccco3)n3nnnc3N2)cc1` (stereo not given), the Potency result was “inactive”.

In the case of `C#CCn1/c(=N/C(=O)CSC(C)=O)sc2cc(F)ccc21`, the Potency is 6.7 µM (active).

As to `CN(C)C(=O)c1cccc(-c2cccc(-c3nc(C(=O)NCc4ccccc4)cc4c3[C@@H](CCO)N([S+]([O-])C(C)(C)C)C4)c2)c1` (stereo not given in full), the Potency is 25.1 µM (active).

As for `Cc1cc(C(=O)CCl)c(C)n1-c1cccc(S(=O)(=O)N2CCOCC2)c1`, the Potency was 21.2 µM (active).

`CC1=NNC(=O)/C1=C\c1cn(-c2ccccc2)nc1-c1ccc(Cl)cc1`: the Potency was 10 µM (active).

For the molecule `CCCCN1C(=O)c2cccc3cc(O)cc(c23)C1=O`, the Potency entry is “inactive”.

With `Cc1ccc(C(=O)Nc2cccc(-c3nc(CNC(=O)c4ccc5ccccc5n4)c(C)o3)c2)s1`, the Potency result is “inactive”.

Regarding `CCOC(=O)Cn1nc(C)c(NC(=O)COc2ccc([N+](=O)[O-])c(C)c2)c1C`, the Potency result is “inactive”.

Consider `CN(C)C=O.CN(C)c1ccc(/C=C/c2nc3ccccc3c(=O)n2-c2ccc(C(=O)O)cc2)cc1`, for which the Potency entry was “inactive”.

For `COc1cccc(C(=O)NCCn2ccc3ccccc32)c1`, the Potency result was “inactive”.

Turning to `CN(C(=O)COC(=O)c1cccnc1O)C1CCCCC1`, the Potency entry is “inactive”.

Consider `COc1ccc(N2C(=O)CC(NNc3ncc(Cl)cc3Cl)C2=O)cc1` (stereo not given), for which the Potency result was “inactive”.

Regarding `O=c1oc2c3c4c(cc2c(C(F)(F)F)c1CCN1CCOCC1)CCCN4CCC3`, the Potency result was “inactive”.

Turning to `CCc1cc(=O)oc2c(CN3CCN(C)CC3)c(O)c(Cl)cc12`, the Potency entry is “inactive”.

As for `O=C(c1cc(Br)c(Br)s1)N1CCc2ccccc2C1`, the Potency result was “inactive”.

Turning to `COCCN1C(=O)c2[nH]nc(-c3cc(C)ccc3O)c2C1c1ccc(C(C)C)cc1` (stereo not given), the Potency was 39.8 µM (active).

On to `COc1ccc2c(c1)CCCC21SC(NC(C)=O)=NN1C(C)=O` (stereo not given), for which the Potency entry was “inactive”.

As for `COc1ccc(OC)c(/C=C2\Oc3cc(OCC(=O)N4CCC[C@H]4C(=O)O)ccc3C2=O)c1`, the Potency result was “inactive”.

As to `Fc1ccc(-n2cc(-c3ccccc3)c3c(S)ncnc32)cc1`, the Potency was 39.8 µM (active).

Turning to `CCCCCCc1cc2cc(S(=O)(=O)c3ccc(C)cc3)c(=O)oc2cc1O`, the Potency entry is “inactive”.

On to `Cc1cc(C(C)(C)C)n2nc(C)c(-c3ccccc3)c2n1`, for which the Potency result is “inactive”.

As to `CSCCC(NC(=O)COc1ccccc1)C(=O)NCCOc1ccccc1` (stereo not given), the Potency result is “inactive”.

As to `Cc1ccccc1NC(=O)c1ccc(N(Cc2ccccc2)S(C)(=O)=O)cc1`, the Potency is 35.5 µM (active).

In the case of `Cc1ccc(-c2cc(C#N)c(=O)n(Cc3c(Cl)cccc3Cl)c2)cc1`, the Potency result was “inactive”.

With `CCOc1ccc(NC(=O)C2CCCN(c3nn4c(=O)cc(C)nc4s3)C2)cc1` (stereo not given), the Potency entry is “inactive”.

Consider `COCCCNC(=O)/C(C#N)=C/c1c(N2CCN(C)CC2)nc2ccccn2c1=O`, for which the Potency result was “inactive”.

For `O=C(Oc1c(-c2ccccc2Cl)oc2ccccc2c1=O)c1ccc(Cl)cc1`, the Potency result is “inactive”.

For the molecule `OCCCNCc1ccc(-c2ccccc2)cc1`, the Potency result is “inactive”.

Regarding `Nc1[nH]c(C(=O)c2ccccc2)c(-c2ccc(F)cc2)c1C(=O)NCCc1c[nH]c2ccccc12`, the Potency is 39.8 µM (active).

`Cc1ccc(C2C=C(c3ccccc3)Nc3nc(N4C(=O)CCC4=O)nn32)cc1` (stereo not given): the Potency entry is “inactive”.

Consider `CN1CCN(S(=O)(=O)c2ccc(Sc3nnnn3-c3ccccc3)c([N+](=O)[O-])c2)CC1`, for which the Potency is 39.8 µM (active).

Turning to `CCCOC(=O)c1ccc(Oc2c(C)n[nH]c2-c2ccc(OCC)cc2O)cc1`, the Potency is 31.6 µM (active).

On to `CN(C)/C=N/c1nc2nccc(-c3ccccn3)n2n1`, for which the Potency result was “inactive”.

Turning to `Nc1[nH]c(C(=O)c2ccccc2)c(-c2ccccc2C(F)(F)F)c1C(=O)NCCc1c[nH]c2ccccc12`, the Potency is 25.1 µM (active).

For the molecule `CCN(CC)C(=O)Cn1cc(C(=O)C(=O)N2CC=C(c3ccccc3)CC2)c2ccccc21`, the Potency result was “inactive”.

Take `Cc1cccn2c(=O)c3cc(C(=O)NCc4cccnc4)c(=N)n(C(C)C)c3nc12`: the Potency entry is “inactive”.

As for `CN(C)c1nc(NCc2ccccc2)nc(N/N=C/c2ccc(Cl)cc2Cl)n1`, the Potency result is “inactive”.

As to `CCN(CC)c1ccc(/C=C/c2ccc3ccc(OC)cc3[n+]2CC)cc1`, the Potency is 2.82 µM (active).

For `CN1CCN(C2=CC3=CC(=C(C#N)C#N)CCC3CC2)CC1` (stereo not given), the Potency entry was “inactive”.

As for `CCCCCCCCOC(=O)c1cc([N+](=O)[O-])c(Sc2[nH]cnc3ncnc2-3)c([N+](=O)[O-])c1`, the Potency was 22.4 µM (active).

In the case of `CC1CCc2cc(F)ccc2N1C(=O)CCl` (stereo not given), the Potency was 29.9 µM (active).

Take `CCc1cccc(NC(=O)C2CCN(c3ncnc4sc(C)c(C)c34)CC2)c1`: the Potency is 33.6 µM (active).

In the case of `CCCCNC(=O)CN1C(=O)c2cccc(N)c2C1=O`, the Potency entry was “inactive”.

With `CCN(CC)c1ccc2ccc(=O)oc2c1`, the Potency entry was “inactive”.

For the molecule `Cc1cccn2c(=O)c3cc(C(=O)NCc4ccc(F)cc4)c(=N)n(CC4CCCO4)c3nc12` (stereo not given), the Potency result is “inactive”.

Consider `CC(CCc1ccccc1)NC(=O)C1CCC1` (stereo not given), for which the Potency result was “inactive”.

Take `CC(C)NCCCCOc1cccc(Br)c1`: the Potency result is “inactive”.

Consider `CN(Cc1ccccc1)C(NC(=O)c1ccco1)C(Cl)(Cl)Cl` (stereo not given), for which the Potency entry was “inactive”.

For `Nc1nc(O)c(NC=O)c(Nc2ccc(Cl)cc2)n1`, the Potency result was “inactive”.

Take `Cc1nc2c(c(C)nn2-c2ccccc2)c(C)c1C`: the Potency entry was “inactive”.

Consider `CCC[C@@H](CNC)NC[C@H](Cc1ccccc1)NCCCCc1ccccc1`, for which the Potency was 39.8 µM (active).

In the case of `Cc1noc(C)c1COc1ccc(C(=O)NCCc2ccc(S(N)(=O)=O)cc2)cc1`, the Potency result is “inactive”.

As for `CC1CCN(C(=O)c2ccc3c(c2)C(=O)c2ccccc2-3)CC1`, the Potency result is “inactive”.

As for `COCCNC(=O)c1nn2c(C(F)(F)F)cc(-c3ccccc3)nc2c1Cl`, the Potency result is “inactive”.

Turning to `COc1cc(/C=C/C(=O)OCC(=O)Nc2ccc(Cl)cn2)ccc1O`, the Potency result is “inactive”.

As to `CC(=O)Nc1cc[n+](CC(=O)c2cccc([N+](=O)[O-])c2)cc1`, the Potency result was “inactive”.

`CC1CCCCC1NC(=O)c1cc2c(=O)n3ccccc3nc2n1C` (stereo not given): the Potency result was “inactive”.

For `COc1cccc(C2=CC(c3ccccc3F)n3ncc(C(=O)Nc4ccc(F)cc4)c3N2)c1` (stereo not given), the Potency entry is “inactive”.

Take `COc1ccc(N2CCN(CCN3C(=O)c4ccccc4C3=O)CC2)cc1`: the Potency entry is “inactive”.

Take `COc1cccc(-c2ccc3c(N)c(C(=O)NC4CC4)sc3n2)c1`: the Potency entry was “inactive”.

For `Cc1cccn2c(=O)c3cc(C(=O)NCc4cccnc4)c(=N)n(CCCO)c3nc12`, the Potency result is “inactive”.

`COc1cccc(OC)c1C(=O)Nc1ccc(Br)c(C(=O)c2ccccc2)c1`: the Potency entry was “inactive”.

For the molecule `COCOCCn1cc(CN2CCS(=O)(=O)N(Cc3ccc(-c4ccccc4)cc3)C(CC(C)C)C2=O)nn1` (stereo not given), the Potency was 39.8 µM (active).

With `CCOC(=O)N1CCN(S(=O)(=O)c2ccc3c4c(cccc24)C(=O)N3)CC1`, the Potency entry is “inactive”.

For the molecule `CCOC(=O)c1c(NC(=O)c2ccc(S(=O)(=O)N3CCCC(C)C3)cc2)sc2c1CCN(C(C)C)C2` (stereo not given), the Potency result was “inactive”.

For `Cc1cc2oc(=O)cc(Cn3ncc(Cl)c(Cl)c3=O)c2cc1Cl`, the Potency is 39.8 µM (active).

In the case of `CCCCN(C)CC(O)Cn1cc(/C=C/C(=O)c2ccc(Br)cc2)c2ccccc21` (stereo not given), the Potency entry was “inactive”.

With `CCCC/N=C1\C(=O)N(C)c2cccc3c(O)c4ccccc4c1c23`, the Potency entry is “inactive”.

For `Cc1ccsc1C(=O)OCC(=O)Nc1cccc(F)c1`, the Potency result is “inactive”.

For `CCc1nc2ccc(C(=O)Nc3ccc(Cl)c(Cl)c3)cn2c1N(C)Cc1ccc(OC)cc1`, the Potency is 20 µM (active).

For `Cn1cnc([N+](=O)[O-])c1S(=O)(=O)Oc1ccccc1`, the Potency is 28.2 µM (active).

For `Cn1cc(/C=N\O)nc2c(=O)n(-c3ccccc3)c(=O)nc1-2`, the Potency entry is “inactive”.

Turning to `CCCS(=O)(=O)N1CCN=C1SCc1ccc(C)cc1`, the Potency result is “inactive”.

For the molecule `COc1cccc(/C=C/c2nc(C#N)c(N(C)Cc3ccccc3)o2)c1`, the Potency entry was “inactive”.

As to `CN1C(=S)N(c2cccnc2)C(=O)/C1=C\c1ccc(N(C)C)cc1`, the Potency was 20 µM (active).

For `NC(=O)c1c(NC(=O)C2COc3ccccc3O2)sc2c1CCN(Cc1ccccc1)C2` (stereo not given), the Potency result was “inactive”.

As for `CCOc1cc(/C=C(\C#N)c2nc(-c3cccs3)c(NC(C)=O)s2)ccc1O`, the Potency result is “inactive”.

Take `Cc1cc(C)cc(CC2CC(=O)N(c3cc(C)ccc3C)C2=O)c1` (stereo not given): the Potency entry is “inactive”.

As for `Cc1nc2scc(-c3ccccc3)c2c(=O)n1N=C1C=CC(=O)C=C1`, the Potency result is “inactive”.

Regarding `CCOc1ccc(NC(=O)c2cn(CC(C)C)c(=O)c3c2c2ccccc2n3C)cc1`, the Potency is 17.8 µM (active).

Turning to `COC(=O)Cc1c(C)c2ccc3c(c2oc1=O)CN(Cc1ccccc1OC)CO3`, the Potency result is “inactive”.

With `COc1ccc(OC)c(-c2c(C#N)c(N)nc3c2c(=O)nc2sccn23)c1`, the Potency result was “inactive”.

Take `COc1ccc(/C=N/Nc2cc(C)nc3ccc(OC)cc23)c(OC)c1`: the Potency result is “inactive”.

As to `COC(=O)c1c(N=C(S)NNC(=O)c2ccc(Cl)s2)sc(C(=O)N(C)C)c1C`, the Potency was 39.8 µM (active).

For `Cc1ccc(COc2ccsc2C(=O)NN)cc1`, the Potency result is “inactive”.

Consider `O=C(NC1=NCCS1)c1cc(-c2ccc(-c3ccccc3)cc2)nc2ccccc12`, for which the Potency result is “inactive”.

Take `COc1cc2c(cc1OC)CN(C(=O)CSc1ccc(F)cc1)CC2`: the Potency result is “inactive”.

As to `O=C(CCc1ccc(O)cc1)N/N=C/c1coc2ccccc2c1=O`, the Potency entry is “inactive”.

As to `Cc1c(O)ccc2c(CN3CCN(C/C=C/c4ccccc4)CC3)cc(=O)oc12`, the Potency result is “inactive”.

For the molecule `Cc1ccc(C2CC(c3cccs3)=NN2C(=O)CCl)cc1` (stereo not given), the Potency was 25.1 µM (active).

With `CCOC(=O)c1c(C)[nH]c(C)c1C(=O)COC(=O)c1ccc([N+](=O)[O-])s1`, the Potency entry is “inactive”.

As to `O=C(NCCOc1ccccc1)c1ccccc1Cl`, the Potency result is “inactive”.

Regarding `O=C(N/N=C/c1ccc(O)cc1)Nc1cccc2nsnc12`, the Potency entry is “inactive”.
